Results published in PubChem BioAssay AID1159580 (chemical genetic matrix, 2015).
The campaign covered roughly 5,500 compounds. About 2,000 (36%) were called active. About 18% were inconclusive and are not listed. Cut-off read from the data, not from the text of the source: active = normalized growth mostly below about 0.91 (no sharp cut-off); inconclusive = no clear call, values can overlap the other calls; inactive = mostly above about 0.92. Some of the results follow.

Assay: chemical genetic growth profiling, strain panel (AID 1159580);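 note: tested at 20 µM; growth read once vehicle control cultures reached saturation at 30 °C; 1 = growth at the plate median or of vehicle wells; lower values mean less growth of the strain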
Conditions: growth OD
[1] = S. cerevisiae deletion strains, locus YAL013W, strain DEP1, hits give low values
[2] = S. cerevisiae deletion strains, locus YBR229C, strain ROT2, hits give low values
[3] = S. cerevisiae deletion strains, locus YCL061C, strain MRC1, hits give low values
[4] = S. cerevisiae deletion strains, locus YDL101C, strain DUN1, hits give low values
[5] = S. cerevisiae deletion strains, locus YDL134C, strain PPH21, hits give low values
[6] = S. cerevisiae deletion strains, locus YDR150W, strain NUM1, hits give low values
[7] = S. cerevisiae deletion strains, locus YEL061C, strain CIN8, hits give low values
[8] = S. cerevisiae deletion strains, locus YGR078C, strain PAC10, hits give low values
[9] = S. cerevisiae deletion strains, locus YHR030C, strain SLT2, hits give low values
[10] = S. cerevisiae deletion strains, locus YHR087W, strain rtc3, hits give low values
[11] = S. cerevisiae deletion strains, locus YJL187C, strain SWE1, hits give low values
[12] = S. cerevisiae deletion strains, locus YJR043C, strain POL32, hits give low values
[13] = S. cerevisiae deletion strains, locus YJR075W, strain HOC1, hits give low values
[14] = S. cerevisiae deletion strains, locus YKL190W, strain CNB1, hits give low values
[15] = S. cerevisiae deletion strains, locus YLR039C, strain RIC1, hits give low values
[16] = S. cerevisiae deletion strains, locus YLR058C, strain SHM2 (second series), hits give low values
[17] = S. cerevisiae deletion strains, locus YLR085C, strain ARP6, hits give low values
[18] = S. cerevisiae deletion strains, locus YLR262C, strain YPT6, hits give low values
[19] = S. cerevisiae deletion strains, locus YML094W, strain GIM5, hits give low values
[20] = S. cerevisiae deletion strains, locus YMR219W, strain ESC1, hits give low values
[21] = S. cerevisiae deletion strains, locus YMR263W, strain SAP30, hits give low values
[22] = S. cerevisiae deletion strains, locus YNL153C, strain GIM3, hits give low values
[23] = S. cerevisiae deletion strains, locus YNL298W, strain CLA4 (second series), hits give low values
[24] = S. cerevisiae deletion strains, locus YNL322C, strain KRE1, hits give low values
[25] = S. cerevisiae deletion strains, locus YNR030W, strain Alg12, hits give low values
[26] = S. cerevisiae deletion strains, locus YOL006C, strain TOP1, hits give low values
[27] = S. cerevisiae deletion strains, locus YPL055C, strain LGE1, hits give low values
[28] = S. cerevisiae deletion strains, locus YPL241C, strain CIN2, hits give low values
[29] = S. cerevisiae deletion strains, locus YPR135W, strain CTF4, hits give low values
[30] = S. cerevisiae strains, strain wild type, hits give low values
[31] = S. cerevisiae deletion strains, locus YGR229C, strain SMI1, hits give low values
[32] = S. cerevisiae deletion strains, locus YMR307W, strain GAS1, hits give low values
[33] = S. cerevisiae deletion strains, locus YNL128W, strain TEP1, hits give low values

Measured: normalized growth

Cc1onc(-c2ccccc2Cl)c1C(=O)Nc1ccc(S(=O)(=O)Nc2nccs2)cc1
inactive: [1] 1.01 | [2] 1.01 | [3] 0.985 | [4] 0.977 | [5] 0.976 | [6] 0.972 | [7] 1.01 | [8] 1.01 | [9] 0.982 | [10] 0.968 | [11] 1 | [12] 0.966 | [13] 1 | [14] 0.989 | [15] 0.975 | [16] 0.982 | [17] 1.05 | [18] 0.97 | [19] 1.03 | [20] 0.999 | [21] 1 | [22] 0.98 | [23] 0.949 | [24] 0.995 | [25] 0.996 | [26] 0.926 | [27] 1.05 | [28] 1.01 | [29] 0.932 | [30] 0.968

Cc1onc(-c2ccccc2Cl)c1C(=O)Nc1ccc2c(c1)OCO2
inactive: [1] 0.993 | [2] 1.02 | [4] 1 | [5] 0.985 | [6] 0.935 | [7] 1.01 | [8] 1 | [31] 0.997 | [9] 1.08 | [10] 1.01 | [11] 1.01 | [12] 1.03 | [13] 1.01 | [15] 0.971 | [16] 1.02 | [17] 0.997 | [18] 0.99 | [19] 1.02 | [20] 1 | [21] 0.919 | [32] 1.01 | [22] 1 | [23] 1.04 | [24] 0.995 | [25] 1.03 | [27] 0.888 | [28] 1.01 | [29] 1.14

CSc1nc2ccc(NC(=O)c3c(-c4ccccc4)noc3C)cc2s1
active: [18] 0.787
inactive: [1] 0.971 | [2] 1.01 | [3] 0.99 | [4] 1.01 | [5] 1 | [6] 0.896 | [7] 1 | [8] 0.984 | [9] 0.897 | [10] 1 | [11] 1 | [12] 0.999 | [13] 1 | [15] 0.888 | [16] 0.996 | [17] 0.85 | [19] 0.974 | [20] 1 | [21] 0.945 | [32] 0.961 | [33] 1 | [22] 1.01 | [23] 1 | [24] 0.998 | [25] 1 | [27] 0.926 | [28] 1 | [29] 0.921 | [30] 1.01

CCOP(=S)(OCC)SCCSCC
inactive: [1] 0.992 | S. cerevisiae deletion strains, locus YBR021W, strain FUR4, hits give low values 1 | [2] 0.955 | S. cerevisiae deletion strains, locus YCL029C, strain bik1, hits give low values 0.977 | S. cerevisiae deletion strains, locus YDL035C, strain GPR1, hits give low values 0.964 | S. cerevisiae deletion strains, locus YDL074C, strain BRE1, hits give low values 0.896 | [4] 0.977 | [5] 0.983 | S. cerevisiae deletion strains, locus YDL185W, strain tfp1, hits give low values 0.956 | S. cerevisiae deletion strains, locus YDL192W, strain arf1, hits give low values 0.981 | S. cerevisiae deletion strains, locus YDR101C, strain arx1, hits give low values 0.991 | [6] 0.975 | S. cerevisiae deletion strains, locus YDR162C, strain NBP2, hits give low values 0.967 | S. cerevisiae deletion strains, locus YDR318W, strain mcm21, hits give low values 0.97 | S. cerevisiae deletion strains, locus YDR388W, hits give low values 0.984 | S. cerevisiae deletion strains, locus YDR502C, strain sam2, hits give low values 0.986 | [7] 0.983 | S. cerevisiae deletion strains, locus YER110C, hits give low values 0.985 | S. cerevisiae deletion strains, locus YER155C, strain BEM2, hits give low values 0.989 | S. cerevisiae deletion strains, locus YER167W, strain BCK2, hits give low values 0.992 | S. cerevisiae deletion strains, locus YGL078C, strain dbp3, hits give low values 0.996 | S. cerevisiae deletion strains, locus YGL086W, strain mad1, hits give low values 0.991 | S. cerevisiae deletion strains, locus YGL248W, strain PDE1, hits give low values 0.972 | [8] 0.965 | S. cerevisiae deletion strains, locus YGR135W, strain pre9, hits give low values 0.982 | [31] 0.968 | S. cerevisiae deletion strains, locus YGR252W, strain gcn5, hits give low values 0.992 | [9] 0.992 | S. cerevisiae deletion strains, locus YHR079C, strain IRE1 (second series), hits give low values 0.997 | S. cerevisiae deletion strains, locus YHR094C, strain hxt1, hits give low values 0.991 | S. cerevisiae deletion strains, locus YHR129C, strain ARP1, hits give low values 0.976 | S. cerevisiae deletion strains, locus YHR200W, strain rpn10, hits give low values 0.994 | S. cerevisiae deletion strains, locus YIL066C, strain RNR3, hits give low values 0.977 | S. cerevisiae deletion strains, locus YIL073C, strain SPO22, hits give low values 0.982 | S. cerevisiae deletion strains, locus YIL125W, strain kgd1, hits give low values 0.975 | S. cerevisiae deletion strains, locus YIR030C, strain dcg1, hits give low values 0.996 | S. cerevisiae deletion strains, locus YJL095W, strain BCK1, hits give low values 0.97 | S. cerevisiae deletion strains, locus YJL134W, strain LCB3, hits give low values 0.98 | S. cerevisiae deletion strains, locus YJL168C, strain set2, hits give low values 0.992 | S. cerevisiae deletion strains, locus YJL187C, strain SWE1 (second series), hits give low values 0.979 | [12] 0.991 | [13] 0.961 | S. cerevisiae deletion strains, locus YKL009W, strain mrt4, hits give low values 0.944 | S. cerevisiae deletion strains, locus YKL068W, hits give low values 0.977 | S. cerevisiae deletion strains, locus YKL085W, strain MDH1 (second series), hits give low values 0.979 | S. cerevisiae deletion strains, locus YKL085W, strain MDH1, hits give low values 0.979 | [14] 0.964 | S. cerevisiae deletion strains, locus YKR001C, strain vps1, hits give low values 0.976 | [15] 0.937 | S. cerevisiae deletion strains, locus YLR058C, strain SHM2, hits give low values 0.972 | S. cerevisiae deletion strains, locus YLR102C, strain apc9, hits give low values 0.988 | [18] 0.878 | S. cerevisiae deletion strains, locus YLR268W, strain sec22, hits give low values 0.975 | S. cerevisiae deletion strains, locus YLR330W, strain CHS5, hits give low values 0.974 | S. cerevisiae deletion strains, locus YLR342W, strain FKS1 (second series), hits give low values 1.03 | S. cerevisiae deletion strains, locus YLR371W, strain rom2, hits give low values 0.999 | S. cerevisiae deletion strains, locus YLR418C, strain cdc73, hits give low values 0.947 | S. cerevisiae deletion strains, locus YML016C, strain PPZ1, hits give low values 0.982 | S. cerevisiae deletion strains, locus YML032C, strain rad52, hits give low values 0.99 | S. cerevisiae deletion strains, locus YML124C, strain tub3, hits give low values 0.995 | S. cerevisiae deletion strains, locus YMR078C, strain ctf18, hits give low values 0.978 | S. cerevisiae deletion strains, locus YMR223W, strain ubp8, hits give low values 0.992 | [21] 0.975 | [32] 1.04 | S. cerevisiae deletion strains, locus YNL067W, strain RPL9B, hits give low values 0.972 | [33] 0.945 | [22] 0.978 | S. cerevisiae deletion strains, locus YNL233W, strain BNI4, hits give low values 0.99 | S. cerevisiae deletion strains, locus YNL250W, strain rad50, hits give low values 0.979 | S. cerevisiae deletion strains, locus YNL271C, strain bni1, hits give low values 0.994 | S. cerevisiae deletion strains, locus YNL298W, strain CLA4, hits give low values 0.982 | S. cerevisiae deletion strains, locus YNL307C, strain MCK1, hits give low values 0.993 | [24] 0.976 | S. cerevisiae deletion strains, locus YNR052C, strain pop2, hits give low values 0.998 | [26] 0.846 | S. cerevisiae deletion strains, locus YOL012C, strain htz1 0.792 | S. cerevisiae deletion strains, locus YOL147C, strain pex11, hits give low values 0.991 | S. cerevisiae deletion strains, locus YOR061W, strain CKA2, hits give low values 0.96 | S. cerevisiae deletion strains, locus YOR069W, strain VPS5, hits give low values 0.997 | S. cerevisiae deletion strains, locus YOR136W, strain idh2, hits give low values 0.995 | S. cerevisiae deletion strains, locus YOR144C, strain elg1, hits give low values 0.99 | S. cerevisiae deletion strains, locus YOR184W, strain ser1, hits give low values 0.956 | S. cerevisiae deletion strains, locus YOR316C, strain cot1, hits give low values 0.973 | [27] 0.949 | [28] 0.976 | S. cerevisiae deletion strains, locus YPR119W, strain clb2, hits give low values 0.99 | S. cerevisiae deletion strains, locus YPR141C, strain kar3, hits give low values 0.968 | S. cerevisiae deletion strains, locus YPR163C, strain tif3, hits give low values 0.999 | S. cerevisiae deletion strains, locus YPR167C, strain met16, hits give low values 0.988 | S. cerevisiae deletion strains, strain wtn01, hits give low values 0.995 | [30] 0.979
